Here are results for 26 compounds from PubChem BioAssay AID431 (Sanford-Burnham Center for Chemical Genomics, 2006).

Each structure is given as a SMILES string. Screen size: about 63,000 compounds; about 1,100 (1.7%) were called active. For the sample, actives were picked, then their nearest neighbours and some compounds at random. Results with a measured potency or affinity are listed apart. Values without a mark were called inactive.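 The calls were made as follows: active = compounds whose percent cytotoxicity in the single-dose primary screen, scaled between solvent and toxic-drug controls, exceeds 50; inactive = the rest.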

A short description of this assay: cytotoxicity in KRAS-transformed pancreatic duct cells, primary screen, cell-based, fluorescence, HTS (AID 431).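 Also: 0% = DMSO solvent wells and 100% = doxorubicin-treated wells.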 As to conditions: HPDE-C7K KRASV12 cells, Alamar Blue viability, 48 h; at 10 µM; hits give high values.
Turning to `COc1ccc2c(c1)Cc1sc(NC(=O)c3cccs3)nc1-2`, the cytotoxicity was -6.8%.

Consider `Cc1ccccc1NC(=O)N1C2CCCC1CC(NC(=O)C1CC1)C2` (stereo unspecified), for which the cytotoxicity is 54.6% (active).

Consider `CCCC(=O)Nc1cc(-c2nn(C)c(=O)c3ccccc23)ccc1N1CCCCC1`, for which the cytotoxicity was -4.5%.

Regarding `CCCC(=O)Nc1ccccc1NC(=O)CN(C)S(=O)(=O)c1ccccc1`, the cytotoxicity is -1.8%.

Consider `COc1ccc(NC(=O)c2cc(-c3ccccc3OC)on2)cc1`, for which the cytotoxicity is 38.7%.

`CCOc1cc(C(=O)O)cc(Cl)c1OCC#N`: the cytotoxicity is -16.2%.

Regarding `CN1/C(=C\P(=O)(N(C)C)N(C)C)C(C)(C)c2ccccc21`, the cytotoxicity was -1.6%.

With `CC(=O)OC[C@H]1O[C@@H](n2ncc(=O)[nH]c2=O)[C@H](OC(C)=O)[C@@H]1OC(C)=O`, the cytotoxicity was 54.7% (active).

Turning to `CCn1c(SCC(=O)c2ccc(Cl)cc2)nnc1-c1ccoc1C`, the cytotoxicity was 12.2%.

Take `COc1ccc(CNC(=O)CSc2nc3nc(C)cc(C)n3n2)cc1`: the cytotoxicity is 1.6%.

For `CCN(CCNC(=O)C1CCCN(Cc2nc(-c3ccc(OC)cc3)oc2C)C1)c1ccccc1` (stereo unspecified), the cytotoxicity was 62.7% (active).

Consider `Cc1c(-c2ccccc2)c(P(=O)(N2CCOCC2)N2CCOCC2)c2ccccn12`, for which the cytotoxicity is -4.4%.

Regarding `COc1ccc(S(=O)(=O)NC2CC3CCC2C3)cc1Cl` (stereo unspecified), the cytotoxicity was 5%.

As for `O=C(c1c(Cl)nc2sccn12)N1CCN(c2cccc(Cl)c2)CC1`, the cytotoxicity is 64.5% (active).

On to `CCOC(=O)c1nnn(-c2nonc2N)c1CSc1ccccn1`, for which the cytotoxicity was -3.2%.

Take `O=C(CSc1nc2ccccc2[nH]1)N1CCCCC1`: the cytotoxicity was 0.6%.

`CC1=C(C(=O)N2CCOCC2)C(c2ccsc2)C2=C(CCCC2=O)N1` (stereo unspecified): the cytotoxicity is 4.5%.

On to `COc1ccc(Br)cc1C(=O)Nc1ccc(O)cc1`, for which the cytotoxicity was -14.3%.

Consider `COC(=O)C1=CN(CC2CCCO2)C=C(C(=O)OC)C1c1cc(OC)c(OC)c(OC)c1` (stereo unspecified), for which the cytotoxicity is 9.3%.

Consider `Cc1ccc2cc3c(N)c(C(=O)N4CCOCC4)sc3nc2c1`, for which the cytotoxicity was -10.3%.

As for `COc1ccc(-c2c3c(=O)n(C)c(=O)n(C)c3cn2Cc2ccccn2)cc1`, the cytotoxicity is 7%.

`COc1cc(-c2nnc3n2N=C(c2ccccc2)CS3)cc(OC)c1OC`: the cytotoxicity is 63.5% (active).

Consider `CC(C)OCCCNC(=O)CN1C(=O)CC(C)(C)S(=O)(=O)c2ccccc21`, for which the cytotoxicity is 3.7%.

`COc1cccc(N2CCN(c3ncnc4c3[nH]c3ccc(F)cc34)CC2C)c1` (stereo unspecified): the cytotoxicity was 121% (active).

Regarding `COc1ccc(/C=N/n2cc(-c3ccc(OC)cc3)nc2N)cc1`, the cytotoxicity was 3.7%.

Turning to `CS(=O)(=O)NCCCc1ccccc1`, the cytotoxicity was -3.7%.
